High-throughput results (PubChem BioAssay)
CDK5 inh: inhibitors of human CDK5/p35 kinase, primary screen, biochemical, single concentration; inhibition, % at 10 µM; Recombinant CDK5/p35, ADP-Glo luminescence, 60 min; actives 0.01% (n = 330,000);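 active means highest replicate inhibition of at least 50% and at least 75% of replicates reaching 50%; inconclusive means only one of the two criteria met; inactive means both criteria failed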
Target sequence (Q00535 whole entry, looked up): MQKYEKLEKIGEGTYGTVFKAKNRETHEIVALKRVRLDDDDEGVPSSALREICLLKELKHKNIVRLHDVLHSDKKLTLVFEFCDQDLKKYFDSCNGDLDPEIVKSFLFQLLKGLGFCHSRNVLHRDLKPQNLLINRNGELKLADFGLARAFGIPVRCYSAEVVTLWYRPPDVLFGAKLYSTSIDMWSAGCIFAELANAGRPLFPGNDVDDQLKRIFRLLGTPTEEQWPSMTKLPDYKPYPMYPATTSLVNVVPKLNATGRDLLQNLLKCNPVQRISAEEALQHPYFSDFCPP
Target sequence (Q15078 whole entry, looked up): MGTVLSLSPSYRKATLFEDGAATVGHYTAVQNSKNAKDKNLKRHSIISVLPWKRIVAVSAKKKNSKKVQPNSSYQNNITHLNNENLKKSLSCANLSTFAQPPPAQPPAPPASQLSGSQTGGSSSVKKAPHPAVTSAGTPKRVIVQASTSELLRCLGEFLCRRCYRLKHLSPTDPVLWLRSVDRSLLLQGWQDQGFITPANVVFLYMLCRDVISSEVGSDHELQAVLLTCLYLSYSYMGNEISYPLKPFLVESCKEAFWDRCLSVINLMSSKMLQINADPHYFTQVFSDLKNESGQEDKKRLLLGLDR
PvdQ acylase: P. aeruginosa PvdQ acylase inhibitors, primary screen, biochemical, fluorescence, plate reader and imaging, single point | actives 0.063% (n = 340,000) | inhibition, % at 10 µM | purified PvdQ acylase; in the data active means inhibition above about 30%, passing the limit was not always enough; inconclusive means no clear call, values can overlap the other calls
FGF22 binding: binders of human FGF22 protein, primary screen, FGF22 synaptogenesis inhibitor project, biophysical, thermal shift, single point; activity (Tm shift, normalised), % at 9.99 µM; AID 651658, 2012; recombinant FGF22 thermal shift, SYPRO orange fluorescence; percent of sucrose octasulfate shift, DMSO zero; Fibroblast growth factor 22 (Homo sapiens), Q9HCT0; actives 1.5% (n = 340,000);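 active means mean Tm shift, scaled 0 neutral to 100 positive control, at about 1.3% or above, every replicate too, limit read from the data; inconclusive means no clear call, values can overlap the other calls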
PglD inh: C. jejuni PglD acetyltransferase inhibitors, primary screen, biochemical, DTNB colorimetric, single point; UDP-N-acetylbacillosamine N-acetyltransferase PglD (Campylobacter jejuni); purified PglD enzyme, DTNB colorimetric CoA detection; inhibition, % at 12.5 µM; actives 0.098% (n = 360,000); AID 602405, 2012; in the data active means inhibition above about 16%, passing the limit was not always enough; inconclusive means no clear call, values can overlap the other calls
SIRT5 block: SIRT5 desuccinylase inhibitors, primary screen, biochemical, fluorescence imaging, single point, set 5; NAD-dependent protein deacylase sirtuin-5, mitochondrial (Homo sapiens), Q9NXA8; Purified SirT5, succinyl-peptide AMC, trypsin-coupled fluorescence; inhibition, % at 15 µM; actives 1.1% (n = 330,000); AID 652115, 2013; in the data active means inhibition above about 15%; inconclusive means no clear call, values can overlap the other calls
dFosB activator: activators of delta FosB homodimer, primary screen, biochemical, fluorescence polarization, TAMRA-CDK5 oligo, single point | purified delta FosB; percent of positive-control signal above neutral wells | activation, % at 25 µM | actives 0.99% (n = 340,000) | Protein FosB (Mus musculus), P13346 | AID 493131, 2011;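 active means mean activation above about 17%, with every replicate also reaching it, limit read from the data, passing the limit was not always enough; inconclusive means only one of the two conditions met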
PglD confirm: PglD acetyltransferase inhibitors, confirmation, biochemical, DTNB absorbance, single point, cherry-picked samples; shares compounds with PglD inh; Purified C. jejuni PglD, DTNB absorbance 412 nm; inhibition, % at 20 µM; 320 tested, under 10 active; AID 743156, 2013;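 active means mean inhibition across replicates of at least 20% with every single replicate also at 20% or more; inconclusive means mean inhibition at least 20% but some replicate falls below 20%; inactive means mean inhibition under 20% and not all replicates reach it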;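 further: initial rate of CoA release by acetyl transfer from AcCoA to the UDP-4-amino sugar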
Numbers stand for hits; 0 = inactive; ? = inconclusive; - = no result given. This is a sample that favours compounds with a hit; in the whole collection about 2.8% have one here.

SMILES	CDK5 inh	PvdQ acylase	FGF22 binding	PglD inh	SIRT5 block	dFosB activator	PglD confirm
O=C(CN(C(=O)CNC(=O)c1cccs1)c1ccc(F)cc1)NC1CCCCC1	0	0	0	25.2	0	0	0
CC=Cc1ccc2n(c1=O)C[C@H]1[C@H](CO)[C@@H](C(=O)NC3CCC3)N(CCC)[C@@H]21 (mixture of isomers)	-	-	-	-	0	-	-
CCOc1ccccc1NC(=O)C1CCN(S(=O)(=O)c2ccc(OC)c(OC)c2)CC1	0	0	0	-	0	0	-
Fc1ccc(CNC(=S)NC2CCCCC2)cc1	0	0	0	34.8	0	0	0
COc1ccc(N=Nc2ccc(CO)cc2)cc1	0	0	0	45.0	0	0	0
CC(=O)Nc1nc(-c2ccc([N+](=O)[O-])cc2)cs1	0	0	0	-	0	0	-
COc1ccc(S(=O)(=O)N(C)C[C@@H]2OCCCC[C@@H](C)Oc3ccc(NS(C)(=O)=O)cc3C(=O)N([C@@H](C)CO)C[C@H]2C)cc1	-	-	0	0	0	-	-
C[C@H](CO)N1C[C@H](C)[C@H](CN(C)CC2CCCCC2)OCCCC[C@H](C)Oc2ccc(NC(=O)NC3CCCCC3)cc2C1=O	-	-	0	0	-	-	-
C[C@H](CO)N1C[C@H](C)[C@@H](CN(C)S(=O)(=O)c2ccc(Cl)cc2)Oc2c(NS(C)(=O)=O)cccc2C1=O	-	-	0	0	0	-	-
CCOc1ccc2[nH]c3nc(SCC(=O)NCC4CCCO4)nnc3c2c1 (configuration not stated)	0	0	0	24.0	0	0	0
CCCCC(=O)Nc1nnc(SCC(=O)NC2CCCC2)s1	0	0	-	0	-	0	-
COc1ccc(NC(=O)N2CCN(CCC#N)CC2)cc1	0	0	-	0	-	0	-
CC(c1ccccc1)n1c(CO)nc2ccccc21 (configuration not stated)	0	0	0	67.1	0	0	0
OC(CC#CCN1CCCCC1)(c1ccccc1)c1ccccc1	0	0	0	27.4	0	0	0
O=C(NCc1cccnc1)C1CC(c2cccc(Br)c2)=NO1 (configuration not stated)	0	0	0	22.9	0	0	0
CCC(=O)N(C)C[C@@H]1Oc2cc(-c3ccccc3OC)ccc2S(=O)(=O)N([C@@H](C)CO)C[C@H]1C	-	-	0	0	0	-	-
CCN(Cc1cccc(OC)c1)CC1CCCN(CCc2cccc(OC)c2)C1 (configuration not stated)	0	0	0	22.2	0	0	0
CC(=O)c1ccc(NC(=O)Nc2ccncc2)cc1	0	0	0	0	0	0	-
CNS(=O)(=O)c1cc(S(=O)(=O)NC)c2cccc3c2c1NC3=O	0	0	0	76.6	0	0	0
Cc1cc(C(=O)Nc2cccc3c2O[C@@H](CN(C)C)[C@H](C)CN([C@H](C)CO)C3=O)n(C)n1	-	-	0	0	-	-	-
C[C@@H]1CN([C@@H](C)CO)C(=O)Cc2cc(NC(=O)Nc3ccccc3)ccc2O[C@@H]1CN(C)C(=O)Nc1ccc(F)cc1	-	-	0	0	0	-	-
CC(C)(C)C1CCc2[nH]c3ccccc3c(=O)c2C1 (configuration not stated)	0	0	-	28.0	-	0	0
CC(C)(C)NC(=O)COC(=O)c1ccccc1Nc1ccc(SC(F)F)cc1	0	0	-	20.4	-	0	?
CCOc1ccc(NC(=O)NN2C(C)CCCC2C)cc1 (configuration not stated)	0	0	0	20.0	0	0	0
CCOC(=O)CNC(=S)N(Cc1ccccc1)Cc1cccnc1	0	0	0	31.8	0	0	0
SMILES	CDK5 inh	PvdQ acylase	FGF22 binding	PglD inh	SIRT5 block	dFosB activator	PglD confirm
O=C(C1CCCC1)N1CC(=O)N2[C@H](C1)[C@@H](c1ccc(C#CC3CCCC3)cc1)[C@@H]2CO	-	-	-	-	0	-	-
O=C(O)CC1(CC(=O)Nc2ccc3c(c2)C(=O)OC3)CCCCC1	-	-	0	21.1	0	-	0
Cc1noc(C)c1-c1ccc(C(=O)Nc2cccc(NS(C)(=O)=O)c2)c2occc12	-	-	0	0	0	-	-
CCC(OC(=O)c1ccco1)C(=O)NCc1ccc2c(c1)OCO2 (configuration not stated)	0	0	0	22.2	0	0	0
Cc1cc(C(=O)Nc2cccc3c2O[C@@H](CN(C)C(=O)Nc2ccccc2)[C@H](C)CN([C@H](C)CO)C3=O)n(C)n1	-	-	0	0	0	-	-
COC(=O)C(=N/Nc1ccccc1C(=O)OC)/C(C)=N/O	0	0	0	20.2	0	0	0
C[C@@H]1CN([C@@H](C)CO)C(=O)c2cccc(N(C)C)c2O[C@H]1CN(C)Cc1ccncc1	-	-	0	0	0	-	-
O=C(Cc1ccccn1)N1CC(=O)N2[C@H](C1)[C@@H](c1ccc(C#CC3CCCC3)cc1)[C@@H]2CO	-	-	-	-	0	-	-
CNC(=O)CCCc1nc(-c2ccccc2Cl)no1	0	0	-	24.4	0	0	0
CC(C)(C)c1cc[n+](-c2[nH]c(=O)sc2/C=N/NC([S-])=Nc2ccccc2)cc1	0	0	0	21.1	0	0	0
CC(C)c1nc2ccc(NC(=O)C3CCCCC3)cc2[nH]1	0	0	-	33.6	-	0	0
N#Cc1cnn2cc(-c3ncc(C(F)(F)F)cc3Cl)cnc12	0	0	-	47.2	-	0	0
CCn1c(SCC(=O)Nc2ccc3c(c2)OCCO3)nnc1-c1ccccn1	0	0	-	76.5	-	0	0
CC(=O)C1=C(O)C(=O)N(c2cccc(C(=O)O)c2)C1c1ccc(F)cc1 (configuration not stated)	0	0	0	20.6	0	0	0
Cc1ccc2nc(C)cc(OCC(=O)O)c2c1	0	0	-	20.8	-	0	0
COc1ccccc1CNC(=O)c1cc2ccccc2oc1=O	0	0	0	32.0	0	0	0
CCC(=O)N(C)C[C@H]1Oc2cc(C#CC3CCCC3)ccc2S(=O)(=O)N([C@H](C)CO)C[C@H]1C	-	-	0	0	0	-	-
CNC[C@H]1Oc2ccc(NC(=O)Nc3ccc(F)cc3)cc2C(=O)N([C@H](C)CO)C[C@@H]1C	-	-	0	0	0	-	-
CCCNC(=O)N1CCC2(CC1)CN(S(C)(=O)=O)[C@@H](CO)c1c2c2ccc(OC)cc2n1C	-	-	0	-	0	-	-
CCC(OC(=O)CNS(=O)(=O)c1ccccc1)C(=O)c1ccccc1 (configuration not stated)	0	0	0	20.1	0	0	0
